Screening data: PubChem BioAssay, National Center for Advancing Translational Sciences (NCATS)
TDP1 cell noCPT = qHTS for Inhibitors of human tyrosyl-DNA phosphodiesterase 1 (TDP1): qHTS in cells in absence of CPT; Potency, µM (highest dose often 46.2 µM), without a hit: top-dose activity change, negative = growth inhibition, most hits filed as inhibitors; AID 686978, 2013; 420,000 compounds, 15% hits; DT40 Tdp1-/- hTDP1 cells, no CPT, ATP luminescence, 48 h; further: nearly all actives have a fitted effect of over 55% in size
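Readout: luminescence from CellTiter-Glo after 30 min in the dark at RT. Cells: DT40 Tdp1-/- with stable hTDP1, 400/well. Exposure: compounds alone, ≥48 hr, 37 °C.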
HT1080 IDH1KD tx = qHTS for induction of synthetic lethality in tumor cells producing 2HG: qHTS for the HT-1080-IDH1KD cell line; HT-1080 IDH1 knockdown viability, ATP luminescence, 48 h; Potency, µM (doses to about 46.1 µM), without a hit: at the top dose activity, negative = toxicity, hits mostly cytotoxic; 360,000 compounds, 2% hits; AID 686971, 2013;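 further: 0% = DMSO wells and -100% = cell-free medium wells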
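IDH1KD HT-1080 cells, 750/well, RPMI + 5% FBS; compound pinned after 2 h settling; 48 h, 37 °C; CellTiter-Glo luminescence; % activity normalised to DMSO and no-cell wells; curves fitted, classed by r2 and efficacy.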
KB-3-1 cytotox = qHTS assay for MDR1-selective chemotherapeutics: Primary screen using the parental adenocarcinoma cell KB-3-1; Potency, µM (top dose mostly 46.1 µM), usual class: cytotoxic; KB-3-1 viability, CellTiter-Glo ATP luminescence, 72 h; 400,000 compounds, 1.4% hits; further: nearly all actives have a fitted effect of over 60% in size
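72 h, 37 °C compound treatment of KB-3-1 parental cells; CellTiter-Glo added, 10 min, luminescence read. Data corrected against DMSO-only plates and normalized before curve fitting.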
HT1080NT lethal = qHTS for induction of synthetic lethality in tumor cells producing 2HG: qHTS for the HT-1080-NT fibrosarcoma cell line. HT-1080-NT fibrosarcoma viability, CellTiter-Glo ATP luminescence, 48 h. Potency, µM (top dose mostly 46.1 µM), without a hit: at the highest dose activity, negative = less viability, most hits filed as cytotoxic. 360,000 compounds, 1.6% hits. AID 686970, 2013;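 further: NT is the 2HG producing partner of a matched IDH1 knockdown line; 0% = DMSO-treated cells and -100% = media-only wells without cells; nearly all actives have a fitted effect of over 55% in size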
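Fibrosarcoma NT cells, 750 per well in 5% FBS RPMI, were exposed to compound for 48 hours. Viability: CellTiter-Glo luminescence.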
TDP1 cell CPT = qHTS for Inhibitors of human tyrosyl-DNA phosphodiesterase 1 (TDP1): qHTS in cells in presence of CPT | chicken DT40 Tdp1-/-;hTDP1 cells + 20 nM CPT, ATP luminescence, 48 h | Potency, µM (titrated, usually from 46.2 µM), for the others: at the top dose activity change, negative = growth inhibition, usual class: inhibitors | 420,000 compounds, 12% hits | AID 686979, 2013; further: nearly all actives have a fitted effect of over 55% in size
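Cell growth measured by CellTiter-Glo luminescence after a minimum 48 h, 37 C compound exposure with 20 nM CPT in Tdp1-knockout DT40 cells stably expressing hTDP1, seeded 400/well; qHTS titration format.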
KB-V1 cytotox = qHTS assay for MDR1-selective chemotherapeutics: Primary screen using the drug-selected MDR subline cells KB-V1 | Potency, µM (top dose mostly 46.1 µM), usual class: cytotoxic | KB-V1 MDR cells viability, CellTiter-Glo, 72 h | 400,000 compounds, 3.4% hits; further: nearly all actives have a fitted effect of over 60% in size
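In this primary screen, KB-V1 cells overexpressing P-gp are incubated with library compounds (lowest to highest concentration) for 72 h at 37 degrees C before a luminescent ATP viability read.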
* marks the source's active call; other numbers are inactive results; i = inactive; ? = inconclusive; · = no result given. Compounds with a hit are over-represented: about 19% of the library has one in this group of screens. The call rests on the fitted dose curve; in most records, active means well fitted curve in the direction sought with a large enough effect; inconclusive means small, poorly fitted or top-dose-only effect, or another doubt; inactive means no such curve, though single readings can be large; an effect the other way counts as inactive or inconclusive. Unless noted, on the % scale 0 is the no-effect control and ±100 the full control effect; potency means the concentration at half of the fitted maximal effect.

SMILES	TDP1 cell noCPT	HT1080 IDH1KD tx	KB-3-1 cytotox	HT1080NT lethal	TDP1 cell CPT	KB-V1 cytotox
O=C1CC(c2ccccc2)CC2=C1C(c1ccccn1)Nc1ccccc1N2 (centres undefined)	3%	-17%	i	5%	1%	i
CC(C)CCC(CCN1CCOCC1)c1ccc2c(c1)OCO2 (centres undefined)	?	?	i	-27%	?	21µM*
Cc1ccsc1C=Nc1ccc(O)cc1	?	23µM*	i	-8%	?	i
COC(=O)c1cc2oc(C)cc2n1CC(=O)Nc1ccc(OC)c(OC)c1	0%	·	i	·	-2%	i
CN(Cc1cccc(C(F)(F)F)c1)C(=O)[C@H]1O[C@@H](n2ccc(N)nc2=O)[C@H](O)[C@@H]1O	18%	27%	i	17%	4%	i
COc1ccc(C2=NN(C(=O)COC(=O)c3ccc(NC(=O)CC#N)cc3)C(c3ccco3)C2)cc1 (centres undefined)	?	-4%	i	-4%	?	?
CN=c1scc(-c2cccs2)n1/N=C/c1ccccc1O	23µM*	?	?	?	?	?
CCc1c(C)nc(Nc2nc(C)c3cc(OC)ccc3n2)[nH]c1=O	21µM*	7%	i	15%	?	?
C=Cc1ccc(Cn2c(SCC(=O)N3CCN(c4ccc(F)cc4)CC3)nc3ccccc32)cc1	?	·	i	·	23µM*	i
O=C(CCl)Nc1cccc(S(=O)(=O)NC2=NCCC2)c1	6.5µM*	16µM*	18µM*	18µM*	8.2µM*	i
CC(=O)c1ccc(N2CCN(c3nc4ccccc4c4nc(-c5cccc(C)c5)nn34)CC2)cc1	-13%	·	·	·	-8%	·
NC(=NCCc1ccccc1)NS(=O)(=O)c1ccc2ccccc2c1	3%	15%	i	9%	6%	i
COc1cc(=O)n2c(c1C(=O)N(C)Cc1ccsc1)CCN(Cc1c(C)nc3sccn13)CC2	-24%	·	·	·	-4%	·
COc1ccc(C2(CNC(=O)/C=C\c3ccco3)CCCC2)cc1OC	29µM*	0%	i	6%	18µM*	i
COc1ccc(OC)c(CN2CCN(C(=O)c3cccs3)CC2)c1	-29%	14%	i	18%	-10%	21µM*
Cc1ccccc1-n1c(-c2ccoc2C)n[nH]c1=S	?	7%	i	-2%	?	i
Cc1ccc(S(=O)(=O)NC(C)C(c2cccs2)N2CCN(C)CC2)cc1 (centres undefined)	-12%	0%	i	-10%	-14%	i
CCOc1ccc(-n2c(=O)c3c(C)c(C)sc3n(CC(=O)c3ccccc3)c2=O)cc1	16µM*	·	i	·	13µM*	i
CC(=O)c1cc2c(cc1N/C(=N/S(=O)(=O)c1ccc(Cl)cc1)c1ccc(F)cc1)OCO2	-4%	·	i	·	-4%	i
CC1(C)CC(N2CCN(CCO)CC2)=CC(=S)N1	6%	15%	i	11%	4%	i
CC(C)(C)NC(=O)C(c1cc2ccccc2o1)n1c(=O)c(-c2cc3ccccc3[nH]2)nc2ccccc21 (centres undefined)	?	?	i	?	?	i
